# Screening data deposited in PubChem by National Center for Advancing Translational Sciences (NCATS).
# Shiga inhibitor: blocks Shiga toxin action in Vero cells. Vero cells, Shiga toxin protein synthesis inhibition reporter. inhibition, % at 38.7 µM. 290,000 compounds, 9.2% hits. AID 2315; in the data active means inhibition mostly above about 28%, no sharp cut-off; inactive means mostly below about 43%; further: 0% is about no effect
# Cycloheximide cs: counter-screen hit for Shiga toxin inhibitors, cycloheximide; 300,000 compounds, 12% hits; cell reporter, cycloheximide protein synthesis inhibition counterscreen; max response, %; in the data active means max response mostly above about 13%, no sharp cut-off; inactive means mostly below about 14%; further: read at 38.3 µM for the half of the compounds with a filed dose; 0% is about no effect
# NS1 function inh: inhibitors of influenza NS1 protein function | 270,000 compounds, 0.4% hits | Potency, µM (highest dose often 46.1 µM), without a hit: at the top dose activity, positive = more growth; calls by dose curve; further: potency means the concentration at half of the fitted maximal effect; actives are rising curves; nearly all actives have a fitted effect of over 50% in size
#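 Growth recovery, yeast-based: influenza A NS1 expressed in S. cerevisiae causes slow growth, and suppressors are detected by OD600. The parent strain without NS1 is used as positive control.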
# AmpC no deterg: inhibitors of E. coli AmpC beta-lactamase without detergent; P00811; AmpC nitrocefin hydrolysis, absorbance 480 nm, 0.0001% Triton; Potency, µM (series often up to 57.1 µM), inactives show at the top dose activity change, negative = inhibition, most hits filed as inhibitors; 330,000 compounds, 0.52% hits;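 further: potency means the concentration at half of the fitted maximal effect; plate controls were no compound for no effect and no enzyme for full effect; nearly all actives have a fitted effect of over 20% in size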
# Target sequence (P00811 whole entry, looked up): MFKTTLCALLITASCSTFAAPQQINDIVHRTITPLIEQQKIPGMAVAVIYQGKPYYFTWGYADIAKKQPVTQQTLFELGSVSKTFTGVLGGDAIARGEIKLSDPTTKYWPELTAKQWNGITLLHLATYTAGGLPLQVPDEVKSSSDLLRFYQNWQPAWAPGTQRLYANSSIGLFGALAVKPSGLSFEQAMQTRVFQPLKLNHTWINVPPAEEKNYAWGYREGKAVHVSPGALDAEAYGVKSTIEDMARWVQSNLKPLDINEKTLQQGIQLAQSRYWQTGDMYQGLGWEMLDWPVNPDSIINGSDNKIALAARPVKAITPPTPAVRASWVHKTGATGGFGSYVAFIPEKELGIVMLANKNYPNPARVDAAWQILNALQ
#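 AmpC (5.3 nM in the dispensed reagent) in 20 mM phosphate pH 7.0 with 0.01% (detergent screen) or 0.0001% Triton X-100 was preincubated with compounds for 15 min at room temperature. Nitrocefin was then added from an 800 uM solution, and hydrolysis was followed at 480 nm.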
# AmpC inh detg: blocks E. coli AmpC beta-lactamase in detergent assay; AmpC hydrolysis of nitrocefin, absorbance 480 nm, 0.01% Triton; Potency, µM (titrated, usually from 114 µM), inactives show at the highest dose activity change, negative = inhibition, actives largely listed as inhibitors; 370,000 compounds, 0.041% hits;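 further: potency means the concentration at half of the fitted maximal effect; 0% = no-compound wells and -100% = no-enzyme wells; nearly all actives have a fitted effect of over 25% in size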
#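 AmpC (5.3 nM in the dispensed reagent) in 20 mM phosphate pH 7.0 with 0.01% (detergent screen) or 0.0001% Triton X-100 was preincubated with compounds for 15 min at room temperature. Nitrocefin was then added from an 800 uM solution, and hydrolysis was followed at 480 nm.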
# Active calls of the source: *; ? = inconclusive; . = no result shown; + = active, no number; [ ] = remark or other dose. This is one part of a sample in which hits are shown more often than they occur. Unless noted, the call rests on the fitted dose curve; in most records, active means well fitted curve in the direction sought with a large enough effect; inconclusive means small, poorly fitted or top-dose-only effect, or another doubt; inactive means no such curve, though single readings can be large; an effect the other way counts as inactive or inconclusive.
SMILES,Shiga inhibitor,Cycloheximide cs,NS1 function inh,AmpC no deterg,AmpC inh detg
Cc1noc(C)c1C(=O)OCC(=O)c1cc(C)n(Cc2ccccc2Cl)c1C,62.6*,44.8*,-6.8%,-15.5%,-4.0%
COc1cccc(CNC(=O)CCC2CCCN(C(=O)c3cc4ccccc4o3)C2)c1 (configuration not stated),68.0*,47.8*,-5.1%,51.5%,6.4%
O=C(NCC1CC1)Nc1ccccc1,-0.2,10.3,-1.7%,0.0%,-9.1%
Cn1c(=NC(=O)CCl)sc2ccccc21,46.0,28.4*,-54.8%,-13.4%,-5.7%
CC(=O)c1ccc(N2CCN(C(=O)c3cccs3)CC2)c(F)c1,16.3,16.0*,-0.9%,-20.7%,1.1%
CC(=O)/C=N/Nc1ccccc1,-3.1,1.6,6.0%,-9.9%,?
CC(C)(C)C(=O)Nc1ccc(NC(=O)c2ccco2)nc1,-27.9,-11.8,-9.6%,-0.5%,-2.7%
CCOC(=O)c1c(/N=C/N(C)C)sc(/C=N/Nc2ccccc2)c1-c1ccccc1,8.7,-0.3,1.9%,15.8µM*,-11.1%
COc1ccc2nc(NC(=O)CSc3nc(SC)ns3)sc2c1,72.1*,46.7*,-19.2%,-27.7%,-2.3%
O=C(O)CCNCC(=O)O,.,.,1.1%,.,.
O=C(Nc1ccc(Cl)c(Cl)c1)OCc1cccnc1,41.9*,20.1*,-69.4%,-23.8%,-3.7%
COc1ccc(-n2c(C)cc(C(=O)CCl)c2C)cc1,-6.2,10.7,3.2%,-9.4%,1.0%
CCC(=O)Nc1ccc(N2CCN(CC)CC2)c(Cl)c1,-14.2,12.0,13.4%,-12.7%,?
COc1ccc(C2=NN(CC(=O)Nc3ccccc3C)C(=O)CC2)cc1,12.3,11.7*,-3.6%,-3.4%,5.0%
O=C(NCc1ccco1)c1ccc(Oc2ccccc2)cc1,75.7*,54.5*,-114.2%,-25.2%,-5.4%
Cc1ccc(N/C=C(/C#N)c2ccsc2)cc1C,86.5*,42.2*,-4.7%,.,-2.4%
CCCCN(C(=O)CSc1cc(C)c2ccc(OC)cc2n1)c1c(N)n(Cc2ccccc2)c(=O)[nH]c1=O,-17.9,-2.2,?,-2.9%,-14.9%
N#Cc1ccc(CSc2nc3c(c(=O)[nH]2)CCC3)cc1,.,.,.,.,23.3%
O=C(CSc1nncn1-c1ccccn1)Nc1cccc(Cl)c1,-10.5,-0.5,.,-12.3%,3.1%
Cn1c(=NC(=O)c2cccc([N+](=O)[O-])c2)sc2ccccc21,118.7*,26.9*,3.1%,-13.5%,2.7%
O=C(NCc1ccc(F)cc1)c1cc(-c2cccs2)on1,24.8,25.7*,-11.1%,-33.6%,-18.0%
O=c1cc(-c2ccsc2)oc2cc(-c3ccc4c(c3)OCO4)ccc12,.,.,.,-25.3%,.
O=C(N=C1c2ccccc2CN1c1ccc(F)c(F)c1)c1cccnc1,39.4,28.7*,2.7%,9.4%,0.9%
CCc1ccc2c(CN3CCC(C(=O)OC)CC3)cc(=O)oc2c1,21.4,15.5*,1.2%,21.9%,?
CCn1c(=O)c2sccc2n(Cc2ccc(C)cc2)c1=O,-1.3,-3.3,8.5%,23.3%,-1.8%
SMILES,Shiga inhibitor,Cycloheximide cs,NS1 function inh,AmpC no deterg,AmpC inh detg
O=C(NN=C1CCCCCCCCCCC1)c1ccccc1F,70.5*,78.1*,-1.0%,-13.8%,0.4%
CCc1ccc(NC(=O)c2cnc(SC)nc2C)cc1,41.7,28.9*,-3.9%,-20.9%,-3.7%
Fc1ccc(/C=N/NC(=S)Nc2ccc(Cl)cc2Cl)cc1,-5.4,11.9,1.9%,6.2%,0.1%
COc1ccc(C(=O)/C(=C\c2ccco2)N2C=CC=CC2=C(C#N)C#N)cc1,-5.2,-1.4,6.0%,-36.7%,-0.5%
O=C(Nc1ccc2nn(-c3ccc(Cl)cc3)nc2c1)c1cc2ccccc2o1,.,.,.,.,-0.8%
COc1ccc(NC(=O)CSc2nc3ccccc3n2CC(=O)NCc2ccc(F)cc2)cc1,.,.,.,.,-0.4%
C=CCN1CCN(C(=O)c2cc3c(s2)CCC(CC)C3)CC1 (configuration not stated),50.3*,36.5*,-0.8%,111.5%,7.2%
CCC(=O)Nc1cccc(NC(=O)c2ccc3c(c2)OCO3)c1,61.1*,19.1*,-4.7%,0.141µM*,1.9%
Cc1ccc(CN2C(=O)c3ccccc3Sc3ccc(C(=O)NC4CCCCC4)cc32)cc1,.,.,.,.,-1.9%
COc1ccc(C(=O)NCc2ccccc2CN2CCCC2)cc1S(=O)(=O)N1CCOCC1,.,.,.,-16.2%,-3.8%
Fc1ccc(-n2ncc3c(SCc4cccnc4)ncnc32)cc1,23.4,20.3*,1.3%,-21.3%,0.5%
CCCCN(C)C(=O)c1ccc2c(c1)N(Cc1cccc(Cl)c1)C(=O)c1ccccc1S2=O (configuration not stated),.,.,.,.,-2.4%
O=C(Nc1ccc2c(c1)OCO2)C1CCCCC1,38.1*,32.7*,-8.3%,-8.9%,2.5%
CCOn1c(=O)c(-c2ccc(Br)cc2)[n+]([O-])c2ccccc21,22.1,8.8,0.1%,-10.4%,-2.0%
Cc1cccc(/C=N/n2c(C)nc3ccccc3c2=O)c1,100.5*,22.1*,-3.5%,0.0%,0.1%
Cc1nc(-c2ccccc2)sc1-c1nc(-c2cccnc2)ncc1S(=O)(=O)c1ccccc1,-8.0,-1.6,5.3%,-2.5%,-8.7%
O=[N+]([O-])c1cc(O)c2ncccc2c1,29.9,22.4*,.,-21.3%,-3.8%
Cc1ccc(N=Cc2cccc(O)c2O)c(C)c1,36.7*,24.7,-56.7%,-51.1%,0.2%
OC[C@@H](O)[C@H](O)C(/C=N/Nc1ccccc1)=N\Nc1ccccc1,17.8,28.3*,-6.8%,22.9%,-8.1%
CC(=O)c1cccc(NC(=O)Cn2c(=O)c(CNc3ccc(C)cc3)cc3cc4c(cc32)OCCO4)c1,.,.,.,.,-3.5%
O=C(CSc1nnc(SCc2ccc(Cl)cc2)s1)N/N=C/c1ccc(Cl)cc1Cl,54.9*,32.5*,.,-37.4%,-11.9%
CCC1CCc2sc(C(=O)O)cc2C1 (configuration not stated),-13.4,-2.8,-200.9%,-12.8%,?
Cc1ccc2oc(C(=O)N(CCO)Cc3ccccc3)c(C)c2c1,-3.2,-1.2,-26.8%,66.8%,-7.9%
COc1ccc2nc(NC(=O)CSc3nccc(C)n3)sc2c1,21.9,8.5,-13.0%,-38.7%,-3.4%
O=C(CNC1CCCCCC1)Nc1ccc(N2CCCC2)cc1,-14.5,21.6,3.9%,-29.4%,?
SMILES,Shiga inhibitor,Cycloheximide cs,NS1 function inh,AmpC no deterg,AmpC inh detg
NC(=O)c1c(/N=C/c2cccs2)sc2c1CCCC2,20.6,10.4*,-0.9%,-10.0%,2.1%
Cc1cccc(CNC(=O)c2ccc(NC(=O)C3=CSCCO3)cc2)c1,38.3,40.0*,-6.7%,-40.8%,-0.5%
Cc1cc(N(C)N)nc(NC(=O)NS(=O)(=O)c2ccccc2Cl)n1,21.4,16.3*,10.0%,-15.3%,-12.9%
CCN1CCN(C(=S)NC(=O)/C=C/c2cccs2)CC1,2.6,17.1,.,-25.2%,3.8%
C=CCNC(=O)c1ccc(-c2ccc([N+](=O)[O-])cc2)o1,+,19.3*,-23.8%,-34.8%,-12.6%
Cc1ccc(C(=O)N2CCN(CCc3ccncc3)CC2)cc1,.,.,.,.,21.3%
CCNc1nc(NCC)n2c(SCC(=O)Nc3c(C)cccc3C)nnc2n1,.,.,.,-6.9%,-14.9%
CCS(=O)(=O)N1CCC(C(=O)O)CC1,-6.6,6.7,.,-12.1%,0.1%
